Compound activity: PubChem, National Center for Advancing Translational Sciences (NCATS)
TGFb SMAD3 inh: TGF-b pathway inhibition; HepG2 CAGA-GFP TGF-b/SMAD3 reporter, GFP fluorescence, 18 h; TGF-beta stimulated, 500 pg/mL final; Potency, µM (series often up to 46.1 µM), for the others: at the highest dose activity, negative = inhibition, actives largely listed as inhibitors; 1.2% of 410,000 active; further: potency means the concentration at half of the fitted maximal effect; on the % scale 0 is the no-effect control and ±100 the full control effect; nearly all actives have a fitted effect of over 65% in size
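Read-out: total well GFP (ex488/em500-530) summed from mean per-cell fluorescence. Cells: HEPG2 CAGA-GFP, 1% FBS DMEM, 18 h at 37 degrees C with 500 pg/mL final TGF-beta. Unstimulated wells served as the full-inhibition control; stimulated DMSO wells = 0%.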
TDP1 cell noCPT: qHTS for Inhibitors of human tyrosyl-DNA phosphodiesterase 1 (TDP1): qHTS in cells in absence of CPT; DT40 Tdp1-/- hTDP1 cells, no CPT, ATP luminescence, 48 h; Potency, µM (series often up to 46.2 µM), for the others: at the highest dose activity change, negative = growth inhibition, hits mostly inhibitors; 15% of 420,000 active; further: potency means the concentration at half of the fitted maximal effect; on the % scale 0 is the no-effect control and ±100 the full control effect; nearly all actives have a fitted effect of over 55% in size
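Growth of hTDP1-complemented DT40 Tdp1-knockout cells is measured by ATP luminescence after at least 48 hr compound exposure at 37 °C, with DMSO substituting for the 20 nM CPT used in the parallel screen.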
TDP1 cell CPT: DT40-hTDP1 cell growth loss with CPT; chicken DT40 Tdp1-/-;hTDP1 cells + 20 nM CPT, ATP luminescence, 48 h; Potency, µM (doses to about 46.2 µM), without a hit: at the highest dose activity change, negative = growth inhibition, usual class: inhibitors; 12% of 420,000 active; AID 686979; further: potency means the concentration at half of the fitted maximal effect; on the % scale 0 is the no-effect control and ±100 the full control effect; nearly all actives have a fitted effect of over 55% in size
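Cell growth measured by CellTiter-Glo luminescence after a minimum 48 h, 37 C compound exposure with 20 nM CPT in Tdp1-knockout DT40 cells stably expressing hTDP1, seeded 400/well; qHTS titration format.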
IL1B secr inh: inhibitors of inflammasome signaling (IL-1 beta secretion). THP-1 LPS/ATP IL-1B secretion, AlphaLISA, 16 h; hits give low values. activity change, % at 57.5 µM. 4.7% of 360,000 active. AID 743279; in the data active means activity change below about -50%; inconclusive means mostly about -30% to -49%; further: on the % scale 0 is the no-effect control and ±100 the full control effect
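Secreted IL-1B measured by AlphaLISA bead assay after 16 h compound exposure of THP-1 cells; compounds (final up to 57.5 uM) added 1 h before LPS (250 ng/mL) and ATP (1.25 mM) stimulation; lower signal means less secretion.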
TDP1 inh: inhibitors of human tyrosyl-DNA phosphodiesterase TDP1; recombinant TDP1, AlphaScreen DNA substrate cleavage; Potency, µM (series often up to 130 µM), inactives show at the highest dose activity change, negative = inhibition, usual class: inhibitors; 0.28% of 350,000 active; further: potency means the concentration at half of the fitted maximal effect; on the % scale 0 is the no-effect control and ±100 the full control effect; nearly all actives have a fitted effect of over 40% in size
Target sequence (Q9NUW8 whole entry, looked up): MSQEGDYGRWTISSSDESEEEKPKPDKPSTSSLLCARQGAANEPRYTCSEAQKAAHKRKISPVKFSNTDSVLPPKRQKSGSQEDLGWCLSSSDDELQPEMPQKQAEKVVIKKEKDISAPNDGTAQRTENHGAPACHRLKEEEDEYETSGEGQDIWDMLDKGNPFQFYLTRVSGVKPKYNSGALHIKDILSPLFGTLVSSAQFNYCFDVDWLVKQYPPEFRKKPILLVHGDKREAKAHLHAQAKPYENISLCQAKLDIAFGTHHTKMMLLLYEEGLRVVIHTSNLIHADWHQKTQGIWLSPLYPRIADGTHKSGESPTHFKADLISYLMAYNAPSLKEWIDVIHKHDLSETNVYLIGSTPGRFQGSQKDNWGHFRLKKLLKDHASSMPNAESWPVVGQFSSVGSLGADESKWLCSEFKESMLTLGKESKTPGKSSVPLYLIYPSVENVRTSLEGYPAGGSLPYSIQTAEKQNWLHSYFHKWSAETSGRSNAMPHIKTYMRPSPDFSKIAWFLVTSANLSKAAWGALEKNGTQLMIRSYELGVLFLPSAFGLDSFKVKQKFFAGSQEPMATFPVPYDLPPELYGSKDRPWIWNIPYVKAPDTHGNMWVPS
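Recombinant human Tdp1 (E. coli-expressed, 1 nM final) preincubated with compounds 15 min at room temperature, then 5'-biotin/3'-phosphotyrosine-FITC DNA substrate (15 nM final) added for 5 min. AlphaScreen beads (10 ug/ml final) added 10 min; cleavage lowers signal.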
HepG2 viability: counter-screen for TGF-b inhibitors: cytotoxicity in HepG2 cells; HepG2 CAGA-GFP viability, ATP luminescence, 18 h; AID 588856; Potency, µM (highest dose often 46.1 µM), inactives show at the highest dose activity change, negative = cytotoxicity, most hits filed as cytotoxic; 0.76% of 410,000 active; further: potency means the concentration at half of the fitted maximal effect
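CellTiter-Glo luminescence gave cytotoxicity after 18 hours at 37 degrees C. The cells were HepG2 CAGA-GFP in 1% FBS DMEM, stimulated with 500 pg/mL TGF-beta after compound addition. %Activity was normalised to no-cell wells (complete cell-killing) and DMSO (no toxicity), and curves were fitted and classified.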
Starred values were filed as active, the others as inactive; ? = inconclusive; . = not tested or not shown; [ ] = dose if it differs, or a comment. Shown are actives, neighbours in structure and some others; about 19% of the full set was active somewhere. Unless noted, the call rests on the fitted dose curve; in most records, active means well fitted curve in the direction sought with a large enough effect; inconclusive means small, poorly fitted or top-dose-only effect, or another doubt; inactive means no such curve, though single readings can be large; an effect the other way counts as inactive or inconclusive.

SMILES	TGFb SMAD3 inh	TDP1 cell noCPT	TDP1 cell CPT	IL1B secr inh	TDP1 inh	HepG2 viability
Cc1ccc(S(=O)(=O)c2c(C)nn(-c3ccccc3)c2OC(=O)c2ccccc2F)cc1	15.8%	?	-14.6%	.	-2.5%	2.9%
COc1ccc2oc(C(=O)NCCc3ccccc3)c(C)c2c1	-1.2%	?	0.1%	-27.3	.	-9.0%
Cc1ccc(-c2nnc(CSc3nnc(COc4cccc5ccccc45)n3-c3ccccc3)o2)cc1	12.6µM*	?	?	0.0	9.6%	27.1%
CCCC(C)NC(=S)NC(=O)c1cc(S(=O)(=O)N2CCOCC2)ccc1C (stereo not given)	-34.4%	13µM*	20.6µM*	-2.1	2.7%	-2.6%
COc1ccc(-n2nc(C(=O)NCC(=O)NCCc3ccc(OC)c(OC)c3)c3ccccc3c2=O)cc1	13.5%	?	?	-0.2	2.3%	4.7%
Cn1c(CCNS(=O)(=O)c2ccccc2)nc2cc([N+](=O)[O-])ccc21	0.5%	-12.5%	?	8.3	-1.3%	-4.2%
COc1ccc(NC(=O)CC(C)CC(=O)NCc2ccc(F)cc2)c(OC)c1 (stereo not given)	2.1%	-1.9%	-15.2%	-4.4	0.9%	-7.4%
Cc1cc2nc(C)n(CCCN)c2cc1C	0.0%	18.4µM*	23.1µM*	26.7	-1.0%	-11.5%
Cc1ccccc1S(=O)(=O)NC1OC(=O)C(Oc2ccccc2)=C1Br (stereo not given)	-25.5%	2.5%	-6.7%	0.0	0.0%	5.6%
Cc1ccc(C)c(S(=O)(=O)N(C)Cc2cccs2)c1	-3.9%	-24.8%	-19.0%	-6.9	79.4µM*	-16.3%
O=C(NCC(O)c1nc2ccccc2[nH]1)c1cc([N+](=O)[O-])ccc1F (stereo not given)	-0.2%	?	?	-86.6*	.	-21.7%
COc1ccc(NC(=O)N(CCC(C)C)C(C)c2ccccn2)c(OC)c1 (stereo not given)	-25.8%	?	23.1µM*	-10.7	-2.5%	-40.5%
C[C@H](NC(=O)c1nc[nH]c1C(=O)N[C@@H](CCCCNC(=O)OC(C)(C)C)C(=O)OC(C)(C)C)C(=O)OC(C)(C)C	?	?	?	0.0	10.7%	-12.1%
Cc1ccc(CNC(=O)COC(=O)c2ccc(Cl)c(N)c2)cc1	-15.3%	-10.2%	23.1µM*	23.1	0.0%	19.1%
COc1cc(NC(=O)c2c(F)c(F)c(F)c(F)c2F)c(OC)cc1Cl	-37.8%	?	-27.5%	-101.1*	0.0%	-64.1%
CCOc1cccc(-c2nc3ccccc3c(=O)o2)c1	-2.3%	?	?	.	-9.3%[12.3 µM]	-17.6%
C=CCNC(=O)c1cc([N+](=O)[O-])cc2c(=O)[nH]c(Nc3ccc(Cl)c(Cl)c3)nc12	.	.	.	.	5.7%	.
Cc1ccc2c(=O)c(C(=O)c3cccc(Cl)c3)cn(CC(=O)Nc3ccc4c(c3)OCCO4)c2n1	44.5%	?	?	.	7.9%	1.1%
Cc1c(Cl)c([N+](=O)[O-])nn1CC(=O)NCc1ccc(Cl)cc1	-2.4%	0.5%	6.1%	11.3	.	7.2%
CNC(=O)c1cc2n(n1)CCCN(Cc1ccc(F)cc1)C2=O	6.4%	?	?	.	-6.2%	5.1%
Cc1nc(C(=O)Nc2cccc(Cl)c2)nn1-c1cc(OC(C)C)c(Cl)cc1Cl	?	?	16.4µM*	-5.4	-2.6%	22.9%
C=CCCC(=O)Nc1nc(C)c(-c2csc(Nc3ccccc3OC)n2)s1	-22.1%	7.31µM*	6.51µM*	-22.5	10.7%	9.3%
Cc1ccccc1NC(=O)C(Cl)=C(Cl)Cl	?	23.1µM*	20.6µM*	-97.0*	0.0%	-49.9%
CCOc1ccc(NC(=O)NCc2ccc3c(c2)CCN3C(C)=O)cc1	-1.3%	-6.6%	-16.7%	.	1.8%	-6.2%
Cn1c(CCNC(=O)c2ccccc2F)nnc1SCC(=O)Nc1nncs1	7.0%	-0.8%	5.8%	-2.1	0.9%	30.4%
SMILES	TGFb SMAD3 inh	TDP1 cell noCPT	TDP1 cell CPT	IL1B secr inh	TDP1 inh	HepG2 viability
NCCCC[C@H]1CN=C(N)N1CCCCC1CCCCC1	9.1%	?	?	-64.0*	.	-4.9%
CCNC(=O)c1cc2c(c(-c3cccc(-c4cc5ccccc5o4)c3)n1)[C@H](CCO)N(C(=O)NC(C)C)C2	.	9.2µM*	20.6µM*	-22.7	.	.
Cc1cc(OCc2cc(C(=O)NC3CCC3)no2)cc(C)c1Cl	25.6%	?	?	8.0	2.4%	-9.0%
CC(C)CSc1oc(-c2ccco2)nc1S(=O)(=O)c1ccc(Br)cc1	0.0%	?	?	.	-8.8%	-14.7%
COCCCN1C(=O)C(CC(=O)NCCCCc2ccccc2)CC(C(=O)N2CCOCC2)=C1C (stereo not given)	16.0%	-18.4%	-24.0%	13.5	.	5.5%
CCOc1ccc(CCNC(=O)CCCc2nnc3n(CCCOC)c(=O)c4sccc4n23)cc1	-15.5%	-33.2%	?	.	2.6%	-25.6%
O=C(CCN1C(=O)C2C3C=CC(C3)C2C1=O)N1CCN(c2ccccn2)CC1 (stereo not given)	-2.8%	-17.6%	1.9%	-5.8	2.6%	0.1%
O=C(NNC(=O)c1ccco1)c1ccc(NS(=O)(=O)c2cccs2)cc1	3.5%	-13.8%	-10.9%	-12.9	-5.7%	6.0%
O=C(Nc1ccc(F)c(Cl)c1)C1CCCC1	0.0%	-14.1%	1.6%	-0.9	.	10µM*
O=C1Cc2ccccc2C(=O)N1	.	1.16µM*	1.46µM*	107.1	.	.
CCCCC/C=C\CCC(=O)N[C@H]1[C@H](Oc2c3cc4cc2Oc2ccc(cc2Cl)[C@@H](O[C@@H]2O[C@H](CO)[C@@H](O)[C@H](O)[C@H]2NC(C)=O)[C@@H]2NC(=O)[C@H](NC(=O)[C@@H]4NC(=O)[C@H]4NC(=O)[C@@H](Cc5ccc(c(Cl)c5)O3)NC(=O)[C@H](N)c3ccc(O)c(c3)Oc3cc(O)cc4c3)c3ccc(O)c(c3)-c3c(O[C@H]4O[C@H](CO)[C@@H](O)[C@H](O)[C@@H]4O)cc(O)cc3[C@@H](C(=O)O)NC2=O)O[C@H](CO)[C@@H](O)[C@@H]1O	.	-11.2%	11.7%[21.1 µM]	.	.	.
Cc1cccc(NCc2nc3ccccc3n2Cc2ccccc2)c1	-46.4%	?	14.6µM*	-26.0	5.2%	-36.2%
Cc1ccccc1C(=O)Nc1sc2c(c1C(=O)NCc1ccco1)CCC(C(C)(C)C)C2 (stereo not given)	.	?	?	.	.	-1.4%
CN(Cc1ccccc1)C(=O)c1[nH]cnc1C(=O)NCCCCCNC(=O)OC(C)(C)C	-15.4%	18.4µM*	?	-2.9	0.5%	-10.5%
CC1(C)N=C(N)N=C(N)N1c1ccc(Oc2ccc(Cl)cc2)c(Cl)c1	?	1.46µM*	2.59µM*	-86.0*	.	-33.2%
CC1=N/C(=C\c2ccc([N+](=O)[O-])cc2)C(=O)N1c1cc(Cl)ccc1C	-9.4%	9.2µM*	10.3µM*	-17.9	-2.1%	7.8%
COc1cc(/C=C(\C#N)c2nc3ccc(C)cc3[nH]2)c([N+](=O)[O-])cc1OC	25.8%	?	-28.2%	-89.1*	8.6%	-12.9%
O=C(NC(=S)Nc1ccc(Oc2ccccc2)cc1)c1ccc(Cl)cc1	?	23.1µM*	?	-53.9*	8.1%	-12.9%
CCOc1cccc(-c2cc(C(=O)Nc3ccon3)c3ccccc3n2)c1	1.8%	9.2µM*	?	-11.4	4.9%	-7.3%
